Results from PubChem BioAssay (NCI).
The panel holds about 79,000 compounds, 15% with a hit somewhere; the sample as a whole holds those more often. Activity calls are given as the source filed them. Cut-off read from the data, not from the text of the source: active = growth inhibition above about 70%; inactive = the rest.

Experiments:
[1] = NCI Yeast Anticancer Drug Screen. Data for the rad52 strain (AID 147);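 note: 0% = growth of vehicle-treated control cultures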; conditions: S. cerevisiae rad52 mutant growth inhibition, hits give high values
Summary of the method: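 Inhibition of yeast growth, referenced to vehicle controls, was the measured output for a strain with defective DNA damage repair.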

[2] = NCI Yeast Anticancer Drug Screen. Data for the wt1 strain (AID 149);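 note: 0% = growth of vehicle-treated wt1 cultures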; conditions: S. cerevisiae wt1 strain (SPY 50644) growth inhibition, hits give high values
Summary of the method: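 Measured: growth of wt1 yeast under compound versus vehicle treatment, reported as inhibition.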

[3] = NCI Yeast Anticancer Drug Screen. Data for the rad50EPP+ strain (AID 151);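 note: 0% = growth of vehicle-treated control cultures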; conditions: S. cerevisiae rad50 mutant strain, hits give high values
Summary of the method: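 Genetically defined yeast (rad50EPP+, DNA damage repair alteration) is grown with compound, and inhibition of growth is expressed relative to vehicle-treated controls.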

[4] = NCI Yeast Anticancer Drug Screen. Data for the mgt1 strain (AID 153); conditions: S. cerevisiae mgt1 mutant growth inhibition, hits give high values
Summary of the method: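 In the mgt1 strain, test compounds were added and growth inhibition was determined relative to vehicle-treated controls.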

[5] = NCI Yeast Anticancer Drug Screen. Data for the rad50 strain (AID 155);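 note: 0% = growth of vehicle-only cultures of the same strain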; conditions: S. cerevisiae rad50 strain growth inhibition, hits give high values
Summary of the method: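 Growth of the mutant yeast was measured after compound exposure and referenced to vehicle-treated cultures.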

[6] = NCI Yeast Anticancer Drug Screen. Data for the mec2-1 strain (AID 157); conditions: S. cerevisiae mec2-1 strain, hits give high values
Summary of the method: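 Each compound was tested on mec2-1 yeast, a strain altered in DNA damage repair or cell cycle control. Growth inhibition is reported relative to vehicle.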

[7] = NCI Yeast Anticancer Drug Screen. Data for the rad14 strain (AID 159);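 note: 0% = growth of vehicle-treated control cultures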; conditions: S. cerevisiae rad14 strain growth inhibition, hits give high values
Summary of the method: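 Here, inhibition of yeast growth was measured after compound exposure, using a strain with a genetic defect in DNA damage repair and vehicle-treated cultures as the reference.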

[8] = NCI Yeast Anticancer Drug Screen. Data for the sgs1 mgt1 strain (AID 161);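 note: 0% = growth of cultures given vehicle only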; conditions: S. cerevisiae sgs1 mgt1 strain, hits give high values
Summary of the method: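 Test agents were incubated with a DNA-repair-mutant yeast strain. Growth was then read and compared against vehicle-treated controls.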

[9] = NCI Yeast Anticancer Drug Screen. Data for the CLN2oe strain (AID 163);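 note: 0% = growth of vehicle-only control cultures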; conditions: S. cerevisiae CLN2oe strain, hits give high values
Summary of the method: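 First, the altered yeast strain was treated with each compound; second, its growth was measured; finally, inhibition was derived by comparison with vehicle controls.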

[10] = NCI Yeast Anticancer Drug Screen. Data for the cln2 rad14 strain (AID 165);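 note: 0% = growth equal to vehicle treated cultures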; conditions: S. cerevisiae cln2 rad14 strain, hits give high values
Summary of the method: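 Test compounds were added to cln2 rad14 yeast cultures; inhibition of growth was then determined by comparison with vehicle treatment.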

[11] = NCI Yeast Anticancer Drug Screen. Data for the bub3 strain (AID 167); conditions: S. cerevisiae bub3 mutant strain, hits give high values
Summary of the method: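 Whole-cell yeast assay. The mutant strain was incubated with compounds, and growth inhibition was determined by comparison with vehicle-treated cells.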

[12] = NCI Yeast Anticancer Drug Screen. Data for the wt2 strain (AID 169);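 note: 0% = growth of vehicle-treated yeast cultures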; conditions: S. cerevisiae wt2 strain growth inhibition, hits give high values
Summary of the method: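 The panel's yeast strains carry defined changes in DNA repair or cell cycle genes. Each strain is grown with compound, and growth loss is scored relative to vehicle.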

[13] = NCI Yeast Anticancer Drug Screen. Data for the mlh1 strain (AID 171);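 note: 0% = growth of vehicle-treated control cultures of the same strain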; conditions: S. cerevisiae mlh1 strain growth inhibition, hits give high values
Summary of the method: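 Inhibition values reflect reduced yeast growth in the presence of compound, referenced to vehicle controls, using a strain chosen for its alteration in DNA repair or cell cycle control.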

[14] = NCI Yeast Anticancer Drug Screen. Data for the sgs1 strain (AID 173);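 note: 0% = growth of vehicle-only control cultures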; conditions: S. cerevisiae sgs1 mutant, hits give high values
Summary of the method: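 Vehicle-treated cultures served as reference for growth inhibition of a yeast strain altered in DNA damage repair or cell cycle control after compound exposure.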

[15] = NCI Yeast Anticancer Drug Screen. Data for the mlh1 rad18 strain (AID 175); conditions: S. cerevisiae mlh1 rad18 strain growth inhibition, hits give high values
Summary of the method: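 Inhibition values reflect reduced growth of mutant yeast versus vehicle-treated controls following compound exposure; the mutations affect DNA damage repair.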

[16] = NCI Yeast Anticancer Drug Screen. Data for the rad18 strain (AID 177); conditions: S. cerevisiae rad18 mutant growth inhibition, hits give high values
Summary of the method: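 Steps: expose repair-mutant yeast to compound; measure growth; express as inhibition relative to vehicle control.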

[17] = at 5.0 µM (retest, dose inferred, filed as 0.5)
[18] = at 50.0 µM (retest, dose inferred, filed as 5.0)

Measured: growth inhibition

Cc1ccc2[nH]c3c(C)c4cc[n+](C)cc4c(C)c3c2c1
inactive: [1]; at 1.2 µM 25% | [1]; at 3.7 µM 14% | [1]; at 11.0 µM 34% | [2]; at 1.2 µM -6% | [2]; at 3.7 µM -12% | [2]; at 11.0 µM -10% | [2]; at 33.0 µM 6% | [3]; at 1.2 µM 35% | [3]; at 3.7 µM 21% | [3]; at 11.0 µM 31% | [3]; at 33.0 µM 49% | [4]; at 1.2 µM -18% | [4]; at 3.7 µM -15% | [4]; at 11.0 µM -23% | [4]; at 33.0 µM 47% | [5]; at 1.2 µM 12% | [5]; at 3.7 µM 16% | [5]; [17] 22% | [5]; at 11.0 µM 26% | [6]; at 1.2 µM -2% | [6]; at 3.7 µM 19% | [6]; [17] 15% | [6]; at 11.0 µM 8% | [6]; at 33.0 µM 55% | [7]; at 1.2 µM 16% | [7]; at 3.7 µM 6% | [7]; at 11.0 µM -8% | [7]; at 33.0 µM 41% | [8]; [17] 13% | [8]; [18] 8% | [9]; at 1.2 µM 42% | [9]; at 3.7 µM 37% | [9]; at 11.0 µM 36% | [9]; at 33.0 µM 63% | [10]; [17] 30% | [10]; [18] 37% | [10]; at 50.0 µM 62.3% | [11]; at 1.2 µM 10% | [11]; at 3.7 µM 24% | [11]; [17] 12% | [11]; at 11.0 µM 23% | [11]; at 33.0 µM 51% | [11]; at 50.0 µM 65.6% | [12]; at 1.2 µM 3% | [12]; at 3.7 µM -19% | [12]; at 11.0 µM -15% | [12]; at 33.0 µM 49% | [13]; at 1.2 µM 7% | [13]; at 3.7 µM 25% | [13]; at 11.0 µM 14% | [13]; at 33.0 µM 61% | [14]; at 1.2 µM 1% | [14]; at 3.7 µM -21% | [14]; at 11.0 µM 22% | [14]; at 33.0 µM 54% | [15]; [17] 14% | [15]; at 50.0 µM -26.9% | [16]; at 1.2 µM -11% | [16]; at 3.7 µM -1% | [16]; at 11.0 µM 1% | [16]; at 33.0 µM 37%
active: [1]; at 33.0 µM 89% | [1]; at 100.0 µM 97% | [2]; at 100.0 µM 79% | [3]; at 100.0 µM 88% | [4]; at 100.0 µM 94% | [5]; at 33.0 µM 83% | [5]; [18] 91% | [5]; at 50.0 µM 85.6% | [5]; at 100.0 µM 95% | [6]; [18] 71% | [6]; at 50.0 µM 79.8% | [6]; at 100.0 µM 94% | [7]; at 100.0 µM 90% | [8]; at 50.0 µM 85.7% | [9]; at 100.0 µM 95% | [11]; [18] 81% | [11]; at 100.0 µM 95% | [12]; at 100.0 µM 95% | [13]; at 100.0 µM 94% | [14]; at 100.0 µM 93% | [15]; [18] 72% | [16]; at 100.0 µM 93%
